# Assay results: PubChem BioAssay (NCATS)
# Records with an inconclusive call do not appear. The source made the active and inactive calls. The call rests on the fitted dose curve.
# Assay: qHTS Assay for Lipid Storage Modulators (AID 1519); on activity change, negative = inhibition: on the % scale 0 is the no-effect control and ±100 the full control effect
# Conditions: Drosophila S3 cells, BODIPY lipid droplet/cell ratio, laser cytometry; at 57.5 µM (top of the series); cells loaded with oleic acid
# How it was run: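 Cells seeded at 5,000 per well were treated with compounds over a concentration series and loaded with oleic acid (400 uM, as added). Lipid droplet fluorescence (488 nm excitation, 500-530 nm channel) was read by laser-scanning cytometry and normalized to 20 uM Triacsin C.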
row,Compound,"activity change, negative = inhibition"
1,C=C1C2CC[C@@]3(C)C(c4ccoc4)OC(=O)C[C@@]13OC1CC(=O)C(C)(C)C(C(O)C(=O)OC)[C@]12C (stereo not given in full),-0.848% (inactive)
2,NCC1O[C@@H](O[C@@H]2C(O)[C@H](O[C@H]3OC(CO)C(O)C(N)C3O)[C@@H](N)C[C@H]2N)C(N)C(O)C1O (stereo not given in full),5.31% (inactive)
3,COc1c(Cl)ccc(Cl)c1C(=O)O,0.0476% (inactive)
4,O=c1c(-c2ccc(O[C@@H]3O[C@H](CO)[C@@H](O)[C@H](O)[C@H]3O)cc2)coc2cc(O)cc(O)c12,7.95% (inactive)
5,Nc1ncnc2c1ncn2C1CC(O)C(CO)O1 (stereo not given),-2.62% (inactive)

# Same assay, conditions: Drosophila S3 cells, BODIPY lipid droplet/cell ratio, laser cytometry; measured here: cell count channel max response; cells loaded with oleic acid
row,Compound,max response [%]
1,COC(=O)CC1C(C)(C)C(OC(C)=O)[C@@]2(O)C=C3C4CC(=O)OC(c5ccoc5)[C@]4(C)CCC3[C@@]1(C)C2=O (stereo not given in full),10.1
2,CC1(C)C(=O)CC[C@@]2(C)C1CC(O)[C@@]1(C)C3=CC(=O)OC(c4ccoc4)[C@]3(C)CCC21 (stereo not given in full),13.9
3,O=c1ccn([C@H]2C[C@H](O)[C@@H](CO)O2)c(=O)[nH]1,9.77
4,COc1cc(OC)c2c(=O)c(OC)c(-c3ccc(OC)c(OC)c3)oc2c1,14.1
5,COC(=O)CC1C(C)(C)C(=O)C2CC3=C4CC(=O)OC(c5ccoc5)[C@]4(C)CCC3[C@@]1(C)C2=O (stereo not given in full),14.1
6,CC(=O)OC1CC2C(C)(C)C(O)CC(O)[C@@]2(C)C2CC[C@@]3(C)C(=CC(=O)OC3c3ccoc3)[C@]12C (stereo not given in full),-0.781
7,C=CC1=C(C(=O)O)N2C(=O)C(NC(=O)/C(=N\O)c3csc(N)n3)C2SC1 (stereo not given),11.5
8,COC(=O)CC1C(C)(C)C(O)C2CC3=C4C=C(OC)OC(c5ccoc5)[C@]4(C)CCC3[C@@]1(C)C2=O (stereo not given in full),2.63
9,NCC1O[C@@H](OC2C(N)C[C@H](N)[C@@H](O[C@H]3OC(CO)C(O)C(N)C3O)C2O)C(N)C(O)C1O (stereo not given in full),11.9
10,COc1ccc2c(c1)OCC(Cc1ccc(OC)c(O)c1)C2=O (stereo not given),3.51
11,CC1=CC(=O)[C@@H]2C[C@H]1C2(C)C,-1.97
12,CCN(CC)Cc1ccc(Nc2ccnc3cc(Cl)ccc23)cc1O,18.7
13,CC(C)[C@H]1CC[C@@H](C)C[C@H]1O,-11.9
14,CC1=C(C2=C(C)C(C(C)C)C3=C(C(=O)C(O)C3O)C2O)C(O)C2=C(C(O)C(O)C2=O)C1C(C)C (stereo not given),12.4
15,O=C(O)C1OC(O)C(O)C(O)C1O (stereo not given),-1.15
16,CCCCCC(=O)Cc1cc(O)cc(O)c1C(=O)Oc1cc(CC(=O)CCCCC)c(C(=O)O)c(OC)c1,7.66
17,COC(=O)CC1C(C)(C)C(OC(C)=O)C2CC3C4CC(=O)OC(c5ccoc5)[C@]4(C)CCC3[C@@]1(C)C2=O (stereo not given in full),1.85
18,C[C@@H]1O[C@@H](O[C@H]2[C@H](Oc3cc(O)c4c(c3)O[C@H](c3ccc(O)cc3)CC4=O)O[C@H](CO)[C@@H](O)[C@@H]2O)[C@H](O)[C@H](O)[C@H]1O,-6.96
19,Cc1cc(=O)oc2cc(O[C@@H]3O[C@H](C(=O)O)[C@@H](O)[C@H](O)[C@H]3O)ccc12,8.78
20,C=C[C@](C)(O)CCC1C(=C)CCC2[C@@](C)(CO)CCC[C@@]12C (stereo not given in full),-1.43

row,Compound,max response [%]
1,COC1OC2COC(c3ccccc3)OC2C(O)C1O (stereo not given),4.47
2,COc1cccc2c1CCC1CC(=O)CC[C@@]21C (stereo not given in full),-12.9
3,Nc1ccn([C@H]2C[C@H](O)[C@@H](CO)O2)c(=O)n1,3.42
4,O=c1[nH]c(=O)n([C@@H]2O[C@H](CO)[C@@H](O)[C@H]2O)cc1Br,-11.6
5,CNc1ccccc1C(=O)N1CCc2c([nH]c3ccccc23)C1=O,12.5
6,C/C=C(\C)C(=O)OC1[C@@H]2C=C3C4CC(=O)OC(c5ccoc5)[C@]4(C)CCC3[C@@](C)(C2=O)C(C(O)C(=O)OC)C1(C)C (stereo not given in full),8.66
7,COc1ccc2c(c1)OCC(Cc1ccc(OC)c(OC)c1)C2O (stereo not given),8.42
8,Cc1ccc2c(c1)CC[C@H]1CC(=O)CC[C@@]21C,-2.47
9,O=c1cc(-c2cccc(O)c2)oc2ccc(O)cc12,3.49
10,COC1(C)CCC2OC2(C)CCC2C1CC2(C)C (stereo not given),6.3
11,C=C1C2CC[C@@]3(C)C(c4ccoc4)OC(=O)C[C@@]13OC1CC(=O)C(C)(C)C(CC(=O)OC)[C@]12C (stereo not given in full),-7.73
12,COc1cc2c(cc1OC)Cc1cc(OC)c(OC)cc1Cc1cc(OC)c(OC)cc1C2,2.54
13,CC(C)/C(O)=C1/C(=O)OC(c2ccoc2)[C@@]2(C)C(O)C(O)[C@@]34OC5(C)OC67CC(C)(C(O)[C@@]6(O)C(O)[C@@]3(O5)C12)C(CC(=O)O)[C@@]74C (stereo not given in full),-1.97
14,CC1(C)SC2C(NC(=O)C(N)c3ccccc3)C(=O)N2C1C(=O)O (stereo not given),15.7
15,CC[C@H](C)[C@H](NC(=O)OCC1c2ccccc2-c2ccccc21)C(=O)O,1.47
16,C=C1C2CC[C@@]3(C)C(c4ccoc4)OC(=O)C[C@@]13OC1CC(=O)C(C)(C)C(C(O)C(=O)OC)[C@]12C (stereo not given in full),11.1
17,NCC1O[C@@H](O[C@@H]2C(O)[C@H](O[C@H]3OC(CO)C(O)C(N)C3O)[C@@H](N)C[C@H]2N)C(N)C(O)C1O (stereo not given in full),20.8
18,COc1c(Cl)ccc(Cl)c1C(=O)O,-8.45
19,O=c1c(-c2ccc(O[C@@H]3O[C@H](CO)[C@@H](O)[C@H](O)[C@H]3O)cc2)coc2cc(O)cc(O)c12,-1.95
20,Nc1ncnc2c1ncn2C1CC(O)C(CO)O1 (stereo not given),-5.57
